Results: PubChem BioAssay
The source made the active and inactive calls.

How the values were obtained:
[1] = tested on: Plasmodium falciparum Sir2 (PF13_0152, Sir2A); test: Plasmodium falciparum Sir2A binding compounds – biochemical, small-molecule microarray, 635 nm fluorescence, primary screen (AID 1098); conditions: fluorescence 635 nm, higher = more signal;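 note: score merges spot fluorescence intensity with its signal-to-noise ratio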
[2] = probe aDKK1 binding to arrayed compounds – biochemical, biotinylated probe, 635/667 nm fluorescence, primary screen (AID 1099); conditions: small-molecule microarray, higher = more signal;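 note: score merges 667nm spot fluorescence with signal to noise across triplicate slides; reference of the scale not given here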
[3] = probe aCHRDL2 binding to arrayed compounds – biochemical, biotinylated probe, 635/667 nm fluorescence, primary screen (AID 1100); conditions: small-molecule microarray, higher = more signal
[4] = change in splice reporter luminescence, either direction, cell-based, HEK293, spliceosome inhibition project, primary screen (AID 1101); conditions: HEK293 splicing luciferase reporter, 24 h, higher = more signal, called active from +8 up or from −8 down;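 note: HEK293 cells carrying a splicing-competent luciferase reporter gene; test concentration not given here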
[5] = molecular target: Fibroblast growth factor 10 (Homo sapiens) (UniProt O15520); test: compounds binding fibroblast growth factor 10 – biochemical, small-molecule microarray, 635 nm fluorescence, primary screen (AID 1102); conditions: FGF10 binding, fluorescence 635 nm, higher = more signal
Fibroblast growth factor 10 (Homo sapiens), sequence (O15520 whole entry, looked up): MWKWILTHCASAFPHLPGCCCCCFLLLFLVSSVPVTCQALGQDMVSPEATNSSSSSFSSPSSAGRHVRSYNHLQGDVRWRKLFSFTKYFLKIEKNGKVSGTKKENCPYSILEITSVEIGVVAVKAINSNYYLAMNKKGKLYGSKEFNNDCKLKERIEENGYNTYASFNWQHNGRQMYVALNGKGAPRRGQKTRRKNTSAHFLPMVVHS

[6] = tested on: glycogen synthase kinase-3 (GSK3A per assay name; protocol says GSK3B); test: compounds binding glycogen synthase kinase-3 – biochemical, small-molecule microarray, 635 nm fluorescence, GSK3A, primary screen (AID 1103); conditions: fluorescence 635 nm, higher = more signal; note: the record names both GSK3A and GSK3B
[7] = molecular target: Epidermal growth factor receptor (Homo sapiens) (UniProt P00533); test: compounds binding epidermal growth factor receptor – biochemical, small-molecule microarray, 635 nm fluorescence, primary screen (AID 1104); conditions: EGFR binding, higher = more signal;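 note: score merges 667 nm emission intensity with spot signal to noise over triplicate slides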
Epidermal growth factor receptor (Homo sapiens), sequence (P00533 whole entry, looked up): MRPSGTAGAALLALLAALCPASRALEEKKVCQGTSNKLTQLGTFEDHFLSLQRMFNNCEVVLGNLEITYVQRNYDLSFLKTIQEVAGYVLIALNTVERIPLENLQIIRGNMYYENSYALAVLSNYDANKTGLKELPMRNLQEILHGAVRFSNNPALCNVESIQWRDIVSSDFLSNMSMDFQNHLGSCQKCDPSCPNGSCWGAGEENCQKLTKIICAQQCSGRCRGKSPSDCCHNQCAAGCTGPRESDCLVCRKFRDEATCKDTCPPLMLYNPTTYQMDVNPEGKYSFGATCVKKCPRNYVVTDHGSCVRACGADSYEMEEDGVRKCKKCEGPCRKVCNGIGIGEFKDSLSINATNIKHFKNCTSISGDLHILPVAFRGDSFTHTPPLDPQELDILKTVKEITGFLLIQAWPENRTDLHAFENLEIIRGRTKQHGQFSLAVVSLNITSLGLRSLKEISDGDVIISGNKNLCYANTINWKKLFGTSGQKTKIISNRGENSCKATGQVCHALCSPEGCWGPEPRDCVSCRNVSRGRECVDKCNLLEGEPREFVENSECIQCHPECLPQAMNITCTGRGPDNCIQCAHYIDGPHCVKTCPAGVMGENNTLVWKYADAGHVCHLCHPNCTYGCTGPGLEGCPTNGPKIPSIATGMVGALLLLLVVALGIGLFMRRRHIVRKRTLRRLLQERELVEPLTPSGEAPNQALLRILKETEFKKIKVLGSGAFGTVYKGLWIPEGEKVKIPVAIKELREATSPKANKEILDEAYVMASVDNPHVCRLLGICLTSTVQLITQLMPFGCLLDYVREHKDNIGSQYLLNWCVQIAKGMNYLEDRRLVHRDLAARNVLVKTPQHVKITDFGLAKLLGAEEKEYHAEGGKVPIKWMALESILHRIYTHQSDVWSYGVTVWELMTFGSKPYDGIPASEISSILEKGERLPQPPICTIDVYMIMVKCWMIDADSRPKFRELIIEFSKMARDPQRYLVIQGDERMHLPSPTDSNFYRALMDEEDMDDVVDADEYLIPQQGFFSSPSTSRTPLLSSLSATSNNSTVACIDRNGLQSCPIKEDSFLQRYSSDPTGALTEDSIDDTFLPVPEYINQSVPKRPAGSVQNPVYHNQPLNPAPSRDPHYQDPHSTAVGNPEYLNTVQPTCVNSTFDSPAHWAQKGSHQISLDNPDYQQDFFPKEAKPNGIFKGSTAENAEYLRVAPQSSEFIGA

[8] = molecular target: Follistatin-related protein 3 (Homo sapiens) (UniProt O95633); test: compounds binding follistatin-related protein 3 – biochemical, small-molecule microarray, 635 nm fluorescence, primary screen (AID 1105); conditions: FSTL3 binding, higher = more signal;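 note: score merges emission near 667 nm and signal to noise per printed spot across three slides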
Follistatin-related protein 3 (Homo sapiens), sequence (O95633 whole entry, looked up): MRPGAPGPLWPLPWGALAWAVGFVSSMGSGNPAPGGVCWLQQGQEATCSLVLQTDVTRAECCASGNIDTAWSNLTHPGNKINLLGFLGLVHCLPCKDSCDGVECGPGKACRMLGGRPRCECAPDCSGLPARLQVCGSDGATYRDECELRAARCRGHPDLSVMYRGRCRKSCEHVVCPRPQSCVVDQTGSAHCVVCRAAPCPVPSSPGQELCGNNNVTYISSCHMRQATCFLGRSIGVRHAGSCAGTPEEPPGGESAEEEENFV

[9] = molecular target: Dickkopf-related protein 1 (Homo sapiens) (UniProt O94907); test: small molecules binding DKK1 protein – biochemical, small-molecule microarray, 635 nm fluorescence scan, primary screen (AID 1106); conditions: higher = more signal;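 note: score merges emission near 667 nm with signal to noise over three replicate slides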
Dickkopf-related protein 1 (Homo sapiens), sequence (O94907 whole entry, looked up): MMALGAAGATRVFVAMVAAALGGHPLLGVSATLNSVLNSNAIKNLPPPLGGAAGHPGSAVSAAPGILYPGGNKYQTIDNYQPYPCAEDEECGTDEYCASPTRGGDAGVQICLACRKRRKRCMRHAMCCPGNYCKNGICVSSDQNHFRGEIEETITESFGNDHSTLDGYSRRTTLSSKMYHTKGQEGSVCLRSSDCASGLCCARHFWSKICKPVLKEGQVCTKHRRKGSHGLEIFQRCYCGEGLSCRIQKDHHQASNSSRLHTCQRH

[10] = tested on: Inhibin beta A chain (activin A); test: small molecules binding activin A – biochemical, small-molecule microarray, 635 nm fluorescence scan, primary screen (AID 1107); conditions: INHBA, higher = more signal;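 note: mouse activin A protein probed at 4.33 µg/mL on printed slides; score merges bound-protein fluorescence near 667 nm with spot signal-to-noise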

| SMILES | composite z-score [1] | composite z-score [2] | composite z-score [3] | z-score [4] | composite z-score [5] | composite z-score [6] | composite z-score [7] | composite z-score [8] | composite z-score [9] | composite z-score [10] |
| --- | --- | --- | --- | --- | --- | --- | --- | --- | --- | --- |
| COc1ccc([Si](C)(C)[C@H]2[C@H](CC(=O)N3CCC[C@H]3CO)O[C@@]3(C(=O)N(Cc4ccc(N5C(=O)c6cccc7cccc5c67)cc4)c4ccccc43)[C@@H]2C)cc1 | 1.4 | 0.184 | 0.0075 | -1.17 (inactive) | 0.651 | 1.2 | 0.6 | 1.35 | 0.736 | 0.4 |
| CCCCC(=C=CC[C@H](O)c1ccccc1OCCO)C[C@H](O)c1ccccn1 | 1.36 | -0.127 | 0.211 | -0.471 (inactive) | 0.551 | -0.251 | 0.324 | 0.549 | -0.0601 | 1.54 |
| COCCOC(=O)N1C(=O)[C@@]2(c3ccccc31)[C@H](c1ccccc1OCCO)N1[C@H](c3ccccc3)[C@H](c3ccccc3)OC(=O)[C@H]1[C@@H]2C(=O)N1CCc2cc(OC)c(OC)cc2C1 | 1.1 | 0.153 | 0.49 | -1.42 (inactive) | 0.658 | 1.28 | 0.261 | 0.788 | 0.424 | 0.41 |
| COCCCNC(=O)[C@@H]1c2ccccc2C(=O)N(c2ccc(C)cn2)[C@H]1c1ccc(CO)cc1 | 1.21 | -0.281 | 1.01 | -0.517 (inactive) | -1.87 | -1.19 | -2.24 | -1.84 | -1.42 | -1.84 |
| O=C1O[C@H](c2ccccc2)[C@H](c2ccccc2)N2[C@H]1[C@@H](C(=O)N1CCCCCCC1)[C@]1(C(=O)Nc3ccccc31)[C@H]2c1ccc(O)cc1 | 2.04 | 2.68 | 1.79 | -0.365 (inactive) | 1.68 | 1.49 | 2 | 1.8 | 2.68 | 2 |
| C=C(COC)/C(=C/C[C@@H](OC(=O)c1ccncc1)c1cccc(OCCO)c1)c1cc(C(=O)OC)ccc1OC | 0.756 | -0.183 | -0.471 | -0.651 (inactive) | 1.62 | 1.2 | 0.29 | 0.902 | 0.167 | 0.997 |
| CCOC(=O)C[C@H]1[C@H](OC(=O)Cc2ccc3c(c2)OCO3)[C@@H](NC(=O)c2ccccc2)c2cc(OCCCO)ccc2N1C(=O)c1ccc2ccccc2n1 | 0.347 | -0.0053 | -0.329 | -2.44 (inactive) | 0.274 | 0.329 | 0.548 | 0.0676 | 0.328 | 0.318 |
| N#Cc1ccc(NN2C(C(O)c3ccco3)C=CC3C(=O)N(c4ccccc4)C(=O)C32)cc1 (stereo not given) | 0.939 | 0.565 | 0.843 | 1.07 (inactive) | 0.505 | -0.202 | 0.0343 | 0.0837 | 0.18 | 0.921 |
| CCCNC(=O)[C@@]1(Sc2ccc(C)cc2)CC(=O)N(Cc2ccccc2)[C@@H]1c1ccc(CO)cc1I | 0.523 | 0.806 | 0.484 | -0.494 (inactive) | 0.559 | 0.108 | 0.183 | 0.942 | 0.353 | 1.47 |
| O=C1O[C@H](c2ccccc2)[C@H](c2ccccc2)N2[C@H]1[C@@H](C(=O)N1CCCCCCC1)[C@]1(C(=O)Nc3ccc(C#CCCO)cc31)[C@H]2c1ccc(OCCO)cc1 | 2.14 | 2.78 | 1.42 | -0.302 (inactive) | 1.65 | 1.45 | 1.89 | 1.66 | 2.65 | 1.9 |
| C=CCC(OC(C)=O)[C@@H]1[C@@H](N(Cc2cccc3ccccc23)C(=O)c2ccc(C)cc2)c2cc(OCCCO)ccc2N1C(=O)c1ccc2ccccc2c1 (stereo not given in full) | -0.269 | -0.259 | 0.281 | -1.86 (inactive) | 0.11 | 0.0882 | 0.286 | 0.421 | 0.181 | 1.08 |
| C=CC[C@@]1(C(=O)NCC(O)CO)N=C(c2ccc(OCCCO)cc2)O[C@@H]1c1ccccc1 (stereo not given in full) | 1.46 | 1.24 | 1.34 | -0.195 (inactive) | 1.47 | 0.0168 | -0.829 | -0.29 | -0.135 | 0.505 |
| C=CCOc1ccc([C@@H]2CC=C(C(=O)OCC)[C@H](c3cccc(Br)c3)N2S(=O)(=O)c2ccc(C)cc2)cc1 | 0.251 | 0.735 | 1.04 | -0.776 (inactive) | 0.248 | -1.11 | -0.0936 | 0.167 | 0.644 | 1.46 |
| COCCOC(=O)N1C(=O)[C@@]2(c3cc(C#CCC(C(=O)OC)C(=O)OC)ccc31)[C@H](C(=O)N1CCCCCCC1)[C@H]1C(=O)O[C@H](c3ccccc3)[C@H](c3ccccc3)N1[C@@H]2c1ccc(O)cc1 | 1.36 | 1.7 | 1.41 | 0.0931 (inactive) | 1.2 | 1.3 | 0.783 | 1.45 | 1.07 | 1.63 |
| O=C1O[C@H](c2ccccc2)[C@H](c2ccccc2)N2[C@H]1[C@@H](C(=O)NC[C@H](O)c1ccccc1)[C@]1(C(=O)Nc3ccccc31)[C@H]2c1ccccc1OCCO | 1.61 | -0.0915 | 0.499 | -2.06 (inactive) | 0.561 | 0.447 | 0.0728 | 0.263 | -0.0453 | 0.914 |
| C[C@]12C(=O)N(CCCCCO)[C@@H]3C(=O)N(c4ccc(Cl)cc4)CC=CC31O[C@@H]1/C=C\CCCOC(=O)C12 (stereo not given in full) | 0.677 | -0.131 | 0.557 | -0.0628 (inactive) | -1.21 | -1.82 | -1.22 | -0.934 | -1.19 | -0.0839 |
| CN(C)CCCCNC(=O)[C@H]1C[C@H]2C(=O)N[C@@H](CCCC[N+](C)(C)C)C(=O)N2[C@H]1c1cccc(OCCO)c1 | 1.57 | -0.124 | 0.15 | -0.698 (inactive) | 0.217 | 0.571 | 0.126 | 0.738 | 0.797 | 0.877 |
| C=C(/C(=C/C[C@@H](OC(C)=O)c1ccccc1OCCO)c1cnc2ccccc2c1)C(C)C | 0.85 | -0.0495 | 0.168 | -0.333 (inactive) | 1.22 | 0.312 | 0.038 | 1.15 | 0.331 | 1.7 |
| CCCCC(=C=CC[C@H](O)c1cccc(OCCO)c1)C[C@H](O)COCc1ccccc1 | 0.766 | -0.31 | -0.053 | -0.992 (inactive) | 0.688 | -0.207 | -0.572 | -0.117 | -0.627 | 0.58 |
| NC(=O)[C@H]1[C@@H]2C(=O)O[C@@H](c3ccccc3)[C@@H](c3ccccc3)N2[C@@H](c2ccc(O)cc2)[C@]12C(=O)Nc1ccc(C#CC3(O)CCCCCC3)cc12 | 1.37 | 0.156 | 0.0715 | -1.32 (inactive) | 1.36 | 1.31 | 0.53 | 1.42 | 0.573 | 0.593 |
| CN(C)C(=O)[C@@]1(CCS(=O)(=O)c2ccccc2)N=C(c2ccc(OCCCO)cc2)O[C@H]1c1ccccc1CN=[N+]=[N-] | 1.02 | 0.182 | 0.286 | -0.863 (inactive) | 1.41 | 1.36 | 0.27 | 0.922 | 0.52 | 0.69 |
| Cc1ccc(S[C@]2(C(=O)NCCN3CCOCC3)CC(=O)N(C3Cc4ccccc4C3)[C@@H]2c2ccc(CO)cc2)cc1 | 1.48 | 0.0662 | 0.64 | -0.0221 (inactive) | -0.644 | -1.2 | -1 | -0.804 | -0.866 | 0.345 |
| COCCOC(=O)N1C(=O)[C@@]2(c3cc(C#Cc4ccc(OC)cc4)ccc31)[C@H](C(=O)N1CCc3cc(OC)c(OC)cc3C1)[C@H]1C(=O)O[C@H](c3ccccc3)[C@H](c3ccccc3)N1[C@@H]2c1ccc(O)cc1 | 0.404 | -0.0986 | -0.107 | -0.318 (inactive) | 1.06 | 1.21 | 0.465 | 0.649 | 0.644 | 0.837 |
| COCCOC(=O)N1C(=O)[C@@]2(c3cc(C#CC4(O)CCCCCC4)ccc31)[C@H](C(=O)NC[C@H](O)c1ccccc1)[C@H]1C(=O)O[C@H](c3ccccc3)[C@H](c3ccccc3)N1[C@@H]2c1ccc(OCCO)cc1 | 0.971 | -0.0726 | -0.0689 | -1.15 (inactive) | 0.68 | 0.673 | 0.429 | 0.834 | 0.348 | 0.193 |
| O=C1N(Cc2ccccc2)c2ccccc2[C@H]2OC(c3ccc(OCCCO)cc3)=N[C@@]12CCS(=O)(=O)c1ccccc1 | 0.703 | -0.0921 | 0.584 | 0.212 (inactive) | 1.06 | 1.31 | 0.385 | 1.23 | 0.379 | 0.808 |
| C=CCC(OC(C)=O)[C@@H]1[C@@H](N(Cc2cc3ccccc3o2)C(=O)Cc2ccc(OC)cc2)c2cc(OCCCO)ccc2N1C(=O)c1ccc(-c2ccccc2)cc1 (stereo not given in full) | -0.297 | 0.068 | 0.63 | -0.354 (inactive) | -0.185 | -0.158 | -0.426 | -0.272 | -0.45 | 1.34 |
| CCCC=C(CCC)[C@@H](NS(=O)(=O)c1ccccc1)c1ccc(C(F)(F)F)cc1 | 0.98 | 0.965 | 0.224 | -3.31 (inactive) | 0.867 | 1.32 | 0.216 | 0.89 | -0.0595 | -0.0447 |
| COc1cc(C(O)C2C=CC3C(=O)NC(=O)C3N2Nc2ccc(Cl)cc2Cl)cc(OC)c1OC (stereo not given) | 1.18 | 0.88 | 1.12 | 0.734 (inactive) | 0.746 | 0.189 | -0.0874 | 1.28 | -0.675 | 1.11 |
